Screening data from PubChem BioAssay.
A selection follows.
aSyn UTR act: Activators via SNCA 5'UTR binding, MLPCN. alpha-synuclein 5'UTR reporter, activators screen. activity score, % (tested at 7.5 µM), hits read low. hit rate 7.1% among 300,000. AID 1814, 2009; in the data active = activity score below about -60%
Large screens that a line does not name were inactive.

C#CCn1c(=NC(=O)c2ccc(Br)s2)sc2cccc(OC)c21	aSyn UTR act -113
c1ccc(-c2nnc(SCc3cn4ccsc4n3)o2)cc1	aSyn UTR act -75.2
CC(C)CC(=O)Nc1cc2nn(-c3ccccc3)nc2cc1Cl	aSyn UTR act -135
CN(C)CCN(C(=O)c1ccc2ccccc2c1)c1nc2cc3c(cc2s1)OCCO3	aSyn UTR act -74.5
COc1ccc(-c2csc(-c3ccc(O)cc3)n2)cc1	aSyn UTR act -214.8
O=[N+]([O-])c1ccc(N2CCc3ccccc3C2)cc1	aSyn UTR act -117.4
CC1CCCN(S(=O)(=O)c2ccc(C(=O)Nc3nnc(-c4ccccc4Cl)o3)cc2)C1 (configuration not stated)	none
Cc1cccc(-n2ncc3c(N(CCO)CCO)ncnc32)c1	aSyn UTR act -106
COc1ccc2cc(-c3cc(C(=O)O)c4ccccc4n3)ccc2c1	none
Cc1nc(-c2ccc(NC(=O)c3ccc(Br)o3)cc2)cs1	aSyn UTR act -174.9
Cc1ccc(Nc2nc(Nc3ccc(C)cc3)nc(SC3=NCCS3)n2)cc1	aSyn UTR act -95
COc1ccc(NC(=O)CSc2ccccc2)c(OC)c1	aSyn UTR act -100
O=C(/C=C/c1ccccc1)/C=C/c1ccccc1	aSyn UTR act -112
CSc1ccc(N=Nc2c(C)[nH]n(C)c2=O)cc1	aSyn UTR act -62.1
CCOc1ccccc1C1CC(=O)Nc2cc3c(cc21)OCO3 (configuration not stated)	none
COc1ccc(C(=O)NNC(=S)Nc2ccccc2)cc1	aSyn UTR act -207
COc1ccc(CCC(=O)NCCOc2ccccc2Cl)cc1	aSyn UTR act -91.8
C=CCn1cnc2c(nnn2-c2ccc(C)c(C)c2)c1=O	aSyn UTR act -122.4
c1ccc(-c2ccc(-c3nc(-c4ccccn4)no3)cc2)cc1	none
Fc1ccc(OCc2nnc(-c3ccccc3Br)o2)c(Cl)c1	aSyn UTR act -151
CCCCc1ccc(NC(=S)Nc2ccc(Cl)c(S(=O)(=O)N(C)C)c2)cc1	aSyn UTR act -68.0
COc1cc(-c2noc(C)c2C#Cc2ccccn2)cc(OC)c1OC	none
CC(=O)Nc1ccc(-c2csc(NC(=O)c3ccc(C)o3)n2)cc1	aSyn UTR act -83.3
COc1ccc2cc(-c3ccon3)ccc2c1	aSyn UTR act -171.6
Nc1ccccc1SCC(=O)Nc1ccc2c(c1)OCCO2	aSyn UTR act -89
CC(=O)Nc1ccc(OCc2cccc3ccccc23)cc1	none
CCn1ccc(C(=O)Nc2ccccc2SC)n1	aSyn UTR act -175
C=CCn1c(O)c(C=Nc2ccccc2)sc1=S	aSyn UTR act -106.8
O=C(COc1ccc2ccc(=O)oc2c1)c1ccccc1	aSyn UTR act -102
O=C(NC(=S)Nc1ccc(CN2CCOCC2)cc1)c1ccc2c(c1)OCCO2	aSyn UTR act -116
COc1ccc(C2C(CC(=O)O)=C(Nc3ccccc3)C(=O)N2c2ccccc2)cc1 (configuration not stated)	aSyn UTR act -86
N/C(=N\OC(=O)c1cccs1)c1cccnc1	aSyn UTR act -92
N/C(=N\NC(=O)c1ccc(Cl)cc1)c1cnccn1	aSyn UTR act -67
COc1cccc(Nc2nc3ccc(OC)cc3s2)c1	aSyn UTR act -168.2
CCOc1ccccc1NC(=O)c1ccc2ccccc2c1	aSyn UTR act -81
Clc1ccc(OCc2nnc(-c3ccccc3Br)o2)c(Cl)c1	aSyn UTR act -144
COc1cc(-c2noc(C)c2/C=C/c2ccc(OC(C)=O)cc2)cc(OC)c1OC	none
O=C(Nc1ccccc1)c1nnn(Cc2ccccc2)c1NC(=O)C(F)(F)F	aSyn UTR act -71.6
CCOc1ccc(N(C(=O)c2cc3ccccc3oc2=O)C2C=CS(=O)(=O)C2)cc1 (configuration not stated)	aSyn UTR act -88
CCCCCOc1ccc(C(=O)CCN2CCOCC2)cc1	aSyn UTR act -72.3
NC(=O)c1ccccc1NC(=O)c1ccc2c(c1)OCO2	aSyn UTR act -152.3
Cc1ccnc(NC(=O)CCCNC(=O)c2ccc(Cl)cc2)c1	aSyn UTR act -182
CCOC(=O)c1oc2cccc(O)c2c1C	aSyn UTR act -80.8
COc1ccc(NC(=O)CSCc2ccccc2C)cc1	aSyn UTR act -90
Cc1cc(/C=N/Nc2nc(N)ncc2[N+](=O)[O-])c(C)n1-c1ccccc1F	none
O=C(Nc1cccc(Cl)c1)c1cnn2cccnc12	aSyn UTR act -202
C/C(=N\Nc1nc2ccccc2[nH]1)c1ccc(N2CCOCC2)cc1	aSyn UTR act -163.1
CCN(CC)CCNC(=O)/C(=C/c1cn(C)c2ccccc12)NC(=O)c1ccc(OC)c(OC)c1	aSyn UTR act -64
O=C(Nc1ccccc1F)Nc1ccc([N+](=O)[O-])cc1Cl	aSyn UTR act -125
COc1ccc(N(/N=C2\Sc3ccccc3C2=O)C(C)=O)cc1	aSyn UTR act -142.7
CN1CCc2c(sc(/N=C/c3cc(Cl)ccc3O)c2C#N)C1	aSyn UTR act -157
CC(=O)C1=C(C)NC(SCC(=O)c2cc(Cl)ccc2Cl)=C(C#N)C1c1ccco1 (configuration not stated)	aSyn UTR act -129.6
Cc1ccc(CNc2ccc3c(c2)OCO3)cc1	aSyn UTR act -131
O=C(NN=C1CCCCCC1)c1ccc(Br)o1	aSyn UTR act -81.8
Oc1ccc(-c2cccc(-c3ccc(O)cc3)n2)cc1	aSyn UTR act -67.9
COC(=O)c1c(-c2ccc(C)cc2)csc1NC(=O)c1c(-c2ccccc2)noc1C	none
C/C(=N\Nc1ncc(Cl)cc1Cl)c1ccc(OC(F)F)cc1	aSyn UTR act -62
CC(C(=O)OCc1nnc(-c2ccccc2)o1)N1C(=O)C2CCCCC2C1=O (configuration not stated)	aSyn UTR act -63
CSc1ccc(C2Nc3ccccc3-c3cc(C)nn32)cc1 (configuration not stated)	aSyn UTR act -100.9
Cc1ccc(C(=O)OCC(=O)c2ccccc2)cc1	aSyn UTR act -85
CC(/C=N/N1CCN(c2ccccc2)CC1)=C\c1ccco1	aSyn UTR act -101
Cc1ccc2nc(NC(=S)NC(=O)c3ccco3)sc2c1	aSyn UTR act -148.0
Cc1ccc(Nc2nc(N)nc(-c3oc4ccccc4c3C)n2)cc1	none
COc1ccc(-n2nc(C(=O)NCC(=O)N3CCN(c4ccccc4)CC3)c3ccccc3c2=O)c(OC)c1	aSyn UTR act -78
C=CCS/C(N)=N\N=C\c1c(O)ccc2ccccc12	aSyn UTR act -195
COc1ccc(C(=O)Nc2cccc(C(C)=O)c2)cc1OC	aSyn UTR act -71
NC(=O)c1sc2nc(-c3cccnc3)ccc2c1N	aSyn UTR act -102
Brc1ccc(-c2noc(C3CCCCC3)n2)cc1	aSyn UTR act -143
Nc1nc(N)c2cc(Sc3ccc4ccccc4c3)ccc2n1	none
COc1cccc(CN=C2Nc3ccccc3CS2)c1	aSyn UTR act -142.0
Cc1cc(NC(=O)c2ccc([N+](=O)[O-])o2)ccc1NC(=O)c1ccco1	aSyn UTR act -110
O=C(NNC(=S)NC1CCCCC1)c1ccc(Cl)s1	aSyn UTR act -62
CSc1ccccc1OCc1cc(C(=O)N2CCCC2c2nonc2C)no1 (configuration not stated)	aSyn UTR act -144.3
N/C(=N\O)c1ccc(NC(=O)c2cccs2)cc1	aSyn UTR act -81.1
Brc1cc2c(cc1/C=N/Nc1nc3ccccc3s1)OCO2	aSyn UTR act -116.9
